Screens: PubChem, National Center for Advancing Translational Sciences (NCATS)
SMN2 splice enh – increases expression of the SMN2 splice variant; HEK293 SMN2-luciferase splicing reporter, luminescence, 30-36 h; Potency, µM (doses to about 46.1 µM), without a hit: at the top dose activity change, positive = activation, hits mostly activators; 210,000 compounds, 2.8% hits; AID 1458; note: % of control where 0% means no effect; nearly all actives have a fitted effect of over 55% in size
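qHTS luciferase splicing reporter: luminescence rises when SMN2 exon 7 is included in transfected HEK293 cells. Compound exposure lasted 30-36 h at 37C, with 4.5 mM final sodium butyrate as control, followed by a ONE-Glo read.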
NPC1 promoter act – NPC1 promoter activation; Huh7 NPC1 promoter luciferase reporter, 24 h; Potency, µM (highest dose often 9.22 µM), without a hit: at the highest dose activation, hits mostly activators; 320,000 compounds, 2.4% hits; AID 485313; note: % of control where 0% means no effect; nearly all actives have a fitted effect of over 60% in size
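Stably transfected Huh7 (NPC1 promoter→luciferase), 1500 cells/well in Opti-MEM + 10% FBS, 2 h settle, then compound 24 h at 37 °C. Luminescence after 10 min with Amplite reagent.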
KinaseGlo FLuc – counter-screen: inhibitors of Kinase-Glo firefly luciferase | Q27757 | Kinase-Glo luciferase, ATP luminescence, 8 min | Potency, µM (highest dose often 38.3 µM), for the others: at the highest dose activity change, negative = inhibition, actives largely listed as inhibitors | 200,000 compounds, 0.28% hits | AID 1379; note: % is set by controls: 0 for no effect and ±100 for the full control effect; nearly all actives have a fitted effect of over 60% in size
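Kinase-Glo luciferase light output from ATP and luciferin was measured with 10 uM ATP, within the enzyme's linear range. Buffer: 50 mM imidazole pH 7.2, 50 mM KCl, 7 mM MgCl2, 0.01% Tween 20, 0.05% BSA; luminescence read after 8 min at ambient temperature.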
Rab9 promoter act – Rab9 promoter activation; Huh7 Rab9 promoter-luciferase reporter, luminescence, 24 h; Potency, µM (doses to about 9.22 µM), without a hit: top-dose activation, negative = inhibition, hits mostly activators; 320,000 compounds, 2.8% hits; AID 485297; note: % of control where 0% means no effect; nearly all actives have a fitted effect of over 60% in size
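Cell-based reporter: Huh7 stable for Rab9 promoter-driven luciferase, plated in reduced-serum medium with 10% FBS at 1500 cells/well, compound-treated 24 h at 37 °C, luminescence read after 10 min reagent.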
FLuc modulator – firefly luciferase modulation, counter-screen for miR-21 project; P08659; purified FLuc, Km substrates, luminescence inhibition; Potency, µM (titrated, usually from 57.5 µM), inactives show top-dose activity change, negative = inhibition, usual class: inhibitors; 360,000 compounds, 6.9% hits;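 note: plate controls were vehicle for no effect and reference inhibitor for full effect; nearly all actives have a fitted effect of over 55% in size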
Target sequence (P08659 whole entry, looked up): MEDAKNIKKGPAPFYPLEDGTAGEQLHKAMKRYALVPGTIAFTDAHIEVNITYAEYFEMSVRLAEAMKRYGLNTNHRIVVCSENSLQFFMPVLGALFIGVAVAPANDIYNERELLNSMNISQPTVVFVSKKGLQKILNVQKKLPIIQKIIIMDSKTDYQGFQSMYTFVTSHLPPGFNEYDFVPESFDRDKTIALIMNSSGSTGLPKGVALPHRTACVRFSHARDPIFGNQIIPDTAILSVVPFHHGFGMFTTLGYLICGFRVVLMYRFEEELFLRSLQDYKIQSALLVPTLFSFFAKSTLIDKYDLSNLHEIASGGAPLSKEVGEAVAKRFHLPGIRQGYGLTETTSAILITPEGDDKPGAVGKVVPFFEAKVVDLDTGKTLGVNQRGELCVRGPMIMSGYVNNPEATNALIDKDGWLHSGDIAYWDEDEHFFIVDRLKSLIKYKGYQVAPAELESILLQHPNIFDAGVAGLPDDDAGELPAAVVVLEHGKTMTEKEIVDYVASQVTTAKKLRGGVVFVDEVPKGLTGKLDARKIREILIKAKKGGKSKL
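Purified P. pyralis luciferase (10nM final) with 10uM D-luciferin and 10uM ATP (Km levels) in 50mM Tris acetate pH 7.5, 10mM Mg acetate, 0.01% Tween-20, 0.05% BSA; qHTS 6-point titration, ~60 µM downward; luminescence read.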
ELG1 genotoxic – induces genotoxicity in HEK293T cells with luciferase-tagged ELG1; Potency, µM (titrated, usually from 46 µM), without a hit: top-dose activity change, positive = activation, hits mostly activators; HEK293T ELG1-luciferase reporter, luminescence, 16 h; 330,000 compounds, 1.3% hits; note: % of control where 0% means no effect; nearly all actives have a fitted effect of over 60% in size
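Reporter readout depends on ELG1 protein level, which increases with genetic stress. After 16 hr compound exposure at 37 °C, luciferase activity was quantified using ONE-Glo.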
* = called active by the depositor; ? = inconclusive; · = no result shown; [ ] = remark or other dose. Compounds with a hit are over-represented: about 7.5% of the library has one in this group of screens. Calls come from the whole dose curve; as a rule, active = well fitted curve in the direction sought with a large enough effect; inconclusive = small, poorly fitted or top-dose-only effect, or another doubt; inactive = no such curve, though single readings can be large; an effect the other way counts as inactive or inconclusive. Potency is the fitted concentration of half-maximal effect.

SMILES	SMN2 splice enh	NPC1 promoter act	KinaseGlo FLuc	Rab9 promoter act	FLuc modulator	ELG1 genotoxic
Cc1ccc(C)c(Nc2cc(C(=O)NCc3cccnc3)c3ccccc3n2)c1	·	0%	·	1%	?	-10%
CC1(C)Cc2c(sc3nc(-c4cccs4)n(N)c(=O)c23)CO1	-9%	?	-3%	2.8µM*	6µM*	-15%
O=C(N/N=C1\CCc2ccccc21)c1ccccc1Cl	10µM*	2.2µM*	-4%	2.8µM*	11µM*	18µM*
CN1CCN(/N=C/c2ccc(Cl)c(Cl)c2)CC1	13µM*	?	-1%	?	19µM*	?
COc1ccc(-c2ccc(C(=O)O)o2)c([N+](=O)[O-])c1	13%	-4%	3%	-2%	-20%	-3%
COc1ccc2nc(NC(=O)c3ccccc3-c3ccccc3C(=O)O)sc2c1	-1%	-1%	1%	-12%	?	6%
Cc1ccc(Nc2ncc(C(=O)N3CCN(c4ccc(F)cc4)CC3)c3ccccc23)cc1Cl	-31%	·	·	·	-3%	·
Cc1cccnc1Nc1nc(-c2ccccc2)cs1	·	3.2µM*	·	3.5µM*	1.9µM*	2.6µM*
CCOC(=O)C(CC)n1nnc2sc(-c3ccccc3)cc2c1=O (stereo not drawn)	-8%	·	·	·	21µM*	·
Cc1c(N=Cc2ccco2)c(=O)n(-c2ccccc2)n1C	-3%	2%	-1%	-5%	-2%	1%
O=Nc1c2cc(-c3ccccc3)[nH]nc-2c2ccccc12	0.5µM*	3.2µM*	2.2µM*	?	0.43µM*	?
O=C(NCc1ccccn1)c1cc(-c2ccccc2)nc2ccccc12	-5%	-2%	-3%	1%	17µM*	-2%
O=C(N/N=C/c1cccc2ccccc12)c1cccc(F)c1	·	26%	·	28%	21µM*	24%
Cc1ccc(C(=O)/C=C/c2ccccc2[N+](=O)[O-])cc1	21%	20%	-4%	?	8.5µM*	?
CCc1ccc(NC(=O)CSc2nc3c(sc4ccccc43)c(=O)n2CCCOC)cc1	·	·	·	·	-6%	·
N#Cc1c(NC(=O)c2ccc([N+](=O)[O-])o2)sc2c1CCC2	·	1.6µM*	·	1.6µM*	4.8µM*	?
O=C(NC1CCCCC1)c1noc2c1CCCCC2	13µM*	2.2µM*	-5%	2.5µM*	9.5µM*	9.2µM*
O=C1C(C2=C(O)c3ccccc3C2=O)=Nc2ccccc21	-11%	-19%	11µM*	-28%	1.9µM*	-3%
COc1ccc(CCCO[C@@H](Cn2ccnc2)c2ccc(OC)cc2)cc1	·	·	1%	·	·	·
Cc1c(Cc2ccccc2)sc(NC(=O)c2ccco2)c1C(N)=O	-15%	4%	-1%	-4%	7.6µM*	8%
Cc1nc2cc(N=NC3=C(O)CCCC3=O)ccc2s1	?	10%	-18%	16%	13µM*	?
CNCc1ccccc1OCc1ccc(F)cc1	-23%	-4%	-1%	-4%	-1%	-6%
Cc1ccc(O)c(N/C=C/C(=O)c2ccc(F)cc2)c1	·	1%	·	-3%	2.4µM*	21µM*
CCC1CCCCN1S(=O)(=O)c1cc2c3c(c1)CC(=O)N3CCC2 (stereo not drawn)	·	·	·	·	-7%	·
O=C(Nc1ccc(OC(F)(F)F)cc1)Nc1cccnc1	·	?	·	?	7.6µM*	6%
COc1ccc(N2CCN(C(=O)C(C)n3c(=O)cc(C(F)(F)F)c4c(C)nn(C)c43)CC2)cc1 (stereo not drawn)	·	·	·	·	-1%	·
FC(F)(F)c1cccc(-n2cc(-c3ccccc3)c3c(N4CCCCC4)ncnc32)c1	·	·	·	·	2%	·
Cc1oc(-c2ccc(-c3ccccc3)cc2)nc1CN1CCN(CC(=O)N(C)C)CC1	·	?	-3%	?	5.4µM*	?
Cc1cc(C)nc(N/N=C/c2ccc(N3CCOCC3)cc2)n1	20%	-7%	-1%	-18%	1%	-10%
CCOC(=O)c1cc(-c2ccc(OC)cc2)n(CCC(=O)Nc2ccc(OC)cc2OC)c1C	·	·	·	·	1%	·
